Assay outcomes from PubChem BioAssay.
mHTT CaM bind: mutant huntingtin-calmodulin interaction inhibitors – biochemical, AlphaScreen, primary screen. P42858. hit rate 3.6% among 190,000. inhibition, % at 15 µM. AlphaScreen His-mHTT/GST-CaM binding, luminescence;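 also: 0% = both proteins with DMSO and 100% = one protein alone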
Pf apPOL inh: Pf-apPOL inhibitors, biochemical, fluorescence | hit rate 0.25% among 210,000 | inhibition, % at 10 µM | Recombinant Pf-apPOL, molecular beacon fluorescence, 1.5 h | Plasmodium falciparum apicoplast DNA polymerase (apPOL) | AID 1794808, 2022
An asterisk follows results filed as active; · = no result given. This is a sample that favours compounds with a hit; in the whole collection about 3.6% have one here. Rule as the data show it: active = inhibition above about 50%; inactive = the rest.

SMILES	mHTT CaM bind	Pf apPOL inh
Nc1nc(-c2cc3cc(Cl)cc(Cl)c3oc2=O)cs1	-16	0
CCOc1nccnc1N1CCC(NC(=O)NCc2ccco2)C1 (stereo unspecified)	2	1
Cc1ccc(Nc2nc(-c3ccncc3)cs2)cc1	9	4
COc1ccc(S(=O)(=O)c2c(SC)n[nH]c2N)cc1	-1	1
Cc1ccc(-c2ccc(/C=C/C(=O)c3ccco3)o2)cc1	31	-14
O=S(=O)(c1ccc(-c2csc(=Nc3cccc(Cl)c3)n2CCO)cc1)N1CCCCC1	51*	-7
CC1=NN(c2ccc(Cl)cc2)C(=O)C1	68*	-2
CCCC(=O)NC(c1ccc(C)cc1)c1cc(Cl)c2cccnc2c1O (stereo unspecified)	29	-1
Cc1cc(C)cc(N2COc3cc4c(cc3C2)OCO4)c1	53*	1
CCOc1ccc(/C=C2\N=C(c3ccccc3C)OC2=O)cc1	-3	-1
O=[N+]([O-])c1cccc2ccc(Nc3ccccn3)nc12	14	3
COCCn1cc2c3c(cccc31)CN(C(=O)c1cc(F)ccc1F)CC2	26	-3
O=C(c1ccco1)N1CCCC2(CC(c3cccc(Cl)c3)=CO2)C1 (stereo unspecified)	90*	-4
Cc1ccc(F)cc1N1C=C(C#N)S(=O)(=O)c2ccc(F)cc21	-5	-1
CCOc1cc(/C=C(\C#N)c2[nH]nc(N)c2C#N)ccc1O	73*	-6
CN(C)c1ccc2nc3ccc(=O)cc-3sc2c1	59*	·
O=[N+]([O-])c1ccccc1OCCOCCN1CCOCC1	-4	-9
COc1cc(C(=O)Nc2ccc3c(c2)ncn3-c2ccc(C)cc2)cc(OC)c1OC	53*	-3
O=C(CN1C(=O)NC2(CCCCC2)C1=O)NCc1ccccc1Cl	-5	-8
COc1cccc(CC(=O)N2CCC3(CC2)NC(=O)c2ccccc2N3C)c1	-4	-2
Cn1nc(COCc2ccccc2)c2c1CCN(C(=O)COc1ccccc1)C2	-4	-12
O=C(NCCc1ccco1)c1cc2n(n1)CCCN(Cc1ccc(F)cc1)C2=O	5	22
CCn1ccc2sc(C)c(C(=O)N3CCN(c4ccccc4)CC3)c2c1=O	59*	-7
CN(C)c1ccc(CNC(=O)CCC(=O)N2CCCn3nc(-c4cccn4C)cc32)cc1	74*	-1
O=C(c1cccc2c1NC(c1ccc(Cl)cc1Cl)C1CC=CC21)N1CCCC1 (stereo unspecified)	-4	-4
SMILES	mHTT CaM bind	Pf apPOL inh
CC1(C)C2CC=C(CN3CCN(c4ccc([N+](=O)[O-])cc4)CC3)C1C2 (stereo unspecified)	23	-16
COc1cccc(/C=C2\C(=O)NN(c3ccc(C)c(Cl)c3)C2=O)c1OCC#N	28	-4
CC(=O)Nc1ccc2c(c1)C1C=CCC1C(c1ccccc1[N+](=O)[O-])N2 (stereo unspecified)	65*	6
COc1ccc(-c2cc(N3CCCC(C(=O)NCc4cccs4)C3)ncn2)cc1 (stereo unspecified)	-13	-31
O=[N+]([O-])c1cc(C=Nc2cc(-c3ccccc3)ccc2O)c(O)c([N+](=O)[O-])c1	51*	-1
CC(=O)[C@]1(O)Cc2c(O)c3c(c(O)c2[C@@H](O[C@H]2C[C@H](N)[C@H](O)[C@H](C)O2)C1)C(=O)c1ccccc1C3=O	·	50*
O=C1OCCN1C(=O)[C@H]1[C@H](c2ccc(Cl)cc2)C(c2ccccc2)=NN1c1ccc(Br)cc1	65*	-3
COc1cc2c(C)[nH]c(=O)c(CC(=O)Nc3ccccc3)c2cc1OC	65*	-3
O=C(O)CCCC(=O)N1N=C(c2ccc(Br)cc2)CC1c1ccco1 (stereo unspecified)	22	-2
COc1ccccc1Nc1cc(C(F)(F)F)nc2c(OC)ccc(OC)c12	69*	6
COc1ccc(C2CC(c3ccccc3O)=NC3(CCN(C(C)=O)CC3)N2)cc1OC (stereo unspecified)	51*	-3
O=c1[nH]c(-c2ccccc2O)nc2ccccc12	-9	2
Cc1sc2ccn(Cc3ccc(F)cc3)c(=O)c2c1C(=O)N1CCOCC1	12	1
COc1ccc(C(CC(=O)N2CCOCC2)c2c(OC)cc(OC)c3c(-c4ccccc4)cc(=O)oc23)cc1 (stereo unspecified)	43	8
CCOc1ccc(C2=NC3(CCN(C(C)C)CC3)NC(c3cccc(OC)c3O)C2)cc1 (stereo unspecified)	14	8
CC(C)C(=O)Nc1ccc(C2(C(=O)N3CCN(c4ccccc4)CC3)CCCCC2)cc1	51*	7
COc1cc2c(cc1OC)C(C)N(C(=O)c1sc3ccccc3c1Cl)CC2 (stereo unspecified)	·	-2
O=[N+]([O-])C1=Cc2ccccc2OC1c1c(Cl)cccc1Cl (stereo unspecified)	30	-4
CN(CCCNC(=O)C1CCN(c2ccncc2)CC1)c1ccccc1	17	-8
O=C1S/C(=C\c2ccc(O)cc2)C(=O)N1Cc1ccc(F)cc1	38	-4
O=C(NC1CC2CC1N(C(=O)COc1ccc(F)c(F)c1)C2)c1ccccc1 (stereo unspecified)	1	-4
CC(=O)Nc1ccc(SCCCC(=O)Nc2ccc3c(c2)OCCO3)nn1	-6	-3
COCCNc1nc(SCC(=O)c2ccc(O)c(O)c2)nc2ccccc12	12	-2
CCc1cccc(NC(=O)C2CCN(c3cc(=O)n(C)c(=O)n3C)CC2)c1	66*	-2
Cc1[nH]c2c(c1C)C(=O)CC(C)(C)C2	68*	·
SMILES	mHTT CaM bind	Pf apPOL inh
COc1ccccc1C1Oc2ccccc2C2=C1C(c1ccc(C)cc1)n1ncnc1N2 (stereo unspecified)	15	-1
Cc1ccc(C(=O)Nc2c3c(nn2C(C)(C)C)CSC3)cc1	-10	-2
Cc1ccc(S(=O)(=O)N2CCC(=O)N(C(COC(=O)Nc3ccccc3)Cc3ccccc3)CC2)cc1 (stereo unspecified)	2	-10
C=CCOc1ccc(/C=C2\SC(=N)NC2=O)cc1OC	7	-6
O=C1ON=C(CSc2ccccc2)C1=Cc1ccccc1	·	61*
S=C(Nc1ccc(Br)cc1)O[C@H]1CCC12CCC(c1ccccc1)CC2 (stereo partly specified)	-10	-8
